Shown are actives, neighbours in structure and some others; about 1.6% of the full set was active somewhere.
Imprint erasure: qHTS Assay for Compounds that Induce Erasure of Genomic Imprints; mouse ES Peg3-LacZ reporter, beta-gal luminescence, 40 h; Potency, µM (top dose mostly 60.7 µM), inactives show at the highest dose activity change, positive = activation, usual class: activators; hit rate 0.02% among 110,000; AID 1948, 2009
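Gelatin-coated wells received 300 freshly trypsinized female ES cells with a Peg3LacZ-Neo reporter on the maternal allele, then incubated 40 hours at 37C. BetaGlo was added for 5 minutes at room temperature before a single luminescence read.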
p53ts 32C tox: qHTS Screen for Compounds that Selectively Target Cancer Cells with p53 Mutations: Cytotoxicity of p53ts Cells at the Permissive Temperature; H1299-p53A138V at 32C, ATP luminescence viability, 24 h; Potency, µM (highest dose often 46.1 µM), for inactives: top-dose activity change, negative = cytotoxicity, usual class: cytotoxic; hit rate 0.93% among 130,000; AID 924, 2007;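 also: 0% = DMSO and -100% = full killing by reference compound; nearly all actives have a fitted effect of over 55% in size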
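ATP-content luminescence (ATPlite) read-out after 24 h compound exposure at 32C in H1299-p53A138V cells (600/well). Tested up to 46 uM. Normalized to DMSO (0%) and 100 uM tamoxifen (100% killing); Hill-fit AC50.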
p53ts 39C tox: qHTS Screen for Compounds that Selectively Target Cancer Cells with p53 Mutations: Cytotoxicity of p53ts Cells at the Nonpermissive Temperature; Potency, µM (doses to about 46.1 µM), for inactives: at the highest dose activity change, negative = cell killing, hits mostly cytotoxic; hit rate 1.5% among 130,000; H1299-p53A138V viability at 39C, ATP luminescence, 24 h; also: % is scaled to controls: 0 for no effect and ±100 for the full control effect; nearly all actives have a fitted effect of over 55% in size
* = called active by the depositor; [ ] = dose if it differs, or a comment. Calls follow the shape of the dose curve; as a rule, active = well fitted curve in the direction sought with a large enough effect; inconclusive = small, poorly fitted or top-dose-only effect, or another doubt; inactive = no such curve, though single readings can be large; an effect the other way counts as inactive or inconclusive. Potency is read from the fitted curve at half-maximal effect.

Results for CSCC[C@@H]1NC(=O)C/C=C\[C@@H](C)COC(=O)[C@@H](CCSC)NC(=O)C/C=C\[C@@H](C)COC1=O ?
p53ts 32C tox: -1%[9.22 µM]; p53ts 39C tox: 9%[9.22 µM]

Results for CCOc1ccc(OCc2cccc(C(=O)N3CCCC3)c2)cc1 ?
Imprint erasure: -26%; p53ts 32C tox: inconclusive; p53ts 39C tox: inconclusive

How did CO[C@H]1COC(=O)[C@H]2CCCN2C(=O)C/C=C\[C@@H](C)[C@H](OC)COC(=O)C/C=C\[C@@H]1C do in these assays?
p53ts 32C tox: -3%[9.22 µM]; p53ts 39C tox: 1%[9.22 µM]

What do the screens show for `CC1CCN(c2nc3ccc(C(=O)NCc4ccc(Cl)cc4)cc3s2)CC1`?
Imprint erasure: -8%[10.9 µM]; p53ts 32C tox: 9%; p53ts 39C tox: -7%

What do the screens show for `Cc1ccc(C2=CC(c3ccccc3F)n3c(nc4ccccc43)N2)cc1C` (configuration not stated)?
Imprint erasure: -15%[10.9 µM]; p53ts 32C tox: inconclusive; p53ts 39C tox: 13µM*

What do the screens show for `CCc1ccc2oc(-c3cc(N)cc(C)c3O)nc2c1`?
Imprint erasure: 27%; p53ts 32C tox: inconclusive; p53ts 39C tox: inconclusive

How did O=C(NC1CC1)c1cccc(Nc2ccc(-c3ccc4c(c3)OCCO4)nn2)c1 do in these assays?
p53ts 32C tox: 20µM*; p53ts 39C tox: 10µM*

How did CCCC(=O)Nc1ccc2c(c1)nc1n2CCOC1 do in these assays?
Imprint erasure: -1%; p53ts 32C tox: -10%; p53ts 39C tox: -3%

Results for Brc1ccc(-c2nc(-c3ccncc3)no2)o1 ?
Imprint erasure: -27%; p53ts 32C tox: -6%; p53ts 39C tox: 0%

How did COc1ccc(CNC(=O)C2CCN(c3nnc(C)c4c(C)n(-c5ccc(C)cc5)nc34)CC2)cc1 do in these assays?
Imprint erasure: -8%[10.9 µM]; p53ts 32C tox: inconclusive; p53ts 39C tox: inconclusive

What do the screens show for `O=C(CC1(O)C(=O)N(Cc2ccccc2)c2ccccc21)c1ccncc1` (configuration not stated)?
Imprint erasure: -21%; p53ts 32C tox: 3%; p53ts 39C tox: -11%

Results for CCOC(=O)c1ccc(NC(=O)c2csnn2)cc1 ?
Imprint erasure: -17%[10.9 µM]; p53ts 32C tox: inconclusive; p53ts 39C tox: inconclusive

Results for CN(C)Cc1cc(C(C)(C)C)cc(CNC2CCCCC2)c1O ?
Imprint erasure: 5%[10.9 µM]; p53ts 32C tox: -3%[9.22 µM]; p53ts 39C tox: -8%[9.22 µM]

How did Cc1ccc2nc(COc3ccccc3NC(=O)C(C)(C)C)cc(=O)n2c1 do in these assays?
Imprint erasure: inconclusive; p53ts 32C tox: 11%; p53ts 39C tox: 23%

Results for COCCCN1C(=O)c2[nH]nc(-c3ccccc3O)c2C1c1ccc(Cl)cc1 (configuration not stated) ?
Imprint erasure: -15%; p53ts 32C tox: 33%; p53ts 39C tox: 3%

Results for Cc1ccc(CNC(=O)Cn2ncc3c(C)n(Cc4ccc(Cl)cc4)c(C)c3c2=O)cc1 ?
Imprint erasure: -9%[10.9 µM]; p53ts 32C tox: -15%; p53ts 39C tox: 16µM*

How did CSc1ccccc1NC(=O)CCS(=O)(=O)c1nc(-c2ccc3c(c2)OCO3)cc(C(F)(F)F)n1 do in these assays?
Imprint erasure: -7%[10.9 µM]; p53ts 32C tox: inconclusive; p53ts 39C tox: 4µM*

How did CCCCOc1ccc(C(=O)CCN2CCCCC2)cc1 do in these assays?
Imprint erasure: -29%; p53ts 32C tox: 0%; p53ts 39C tox: -9%

How did CCCCCn1c(=N)n(CC(O)COc2cccc(C)c2)c2ccccc21 (configuration not stated) do in these assays?
Imprint erasure: -16%[10.9 µM]; p53ts 32C tox: inconclusive; p53ts 39C tox: 10µM*

Results for Cc1cc2nc(-c3ccc(OCc4ccccc4)cc3)cc(C(F)(F)F)n2n1 ?
Imprint erasure: -8%[10.9 µM]; p53ts 32C tox: -7%; p53ts 39C tox: -8%

How did CC(C)CNc1nc(N)[nH]c(=O)c1NC=O do in these assays?
Imprint erasure: -11%[10.9 µM]; p53ts 32C tox: 4%[9.22 µM]; p53ts 39C tox: -1%[9.22 µM]

How did O=C(Nc1ccc2c(c1)nc1n2CCOC1)c1ccccc1 do in these assays?
Imprint erasure: -52%; p53ts 32C tox: 13µM*; p53ts 39C tox: 16µM*

Results for Cc1ccc(NC(=O)C(=O)NCC(c2cccnc2)N2CCOCC2)cc1Cl (configuration not stated) ?
Imprint erasure: -11%[10.9 µM]; p53ts 32C tox: inconclusive; p53ts 39C tox: 20µM*

How did CN(C)c1ccc(C(CNS(=O)(=O)c2ccc(F)cc2)N2CCc3ccccc32)cc1 (configuration not stated) do in these assays?
Imprint erasure: -9%[10.9 µM]; p53ts 32C tox: 4%; p53ts 39C tox: 3%

Results for Cc1cc(OCC(=O)N2CCOCC2)ccc1NC(=O)C1CCCCC1 ?
Imprint erasure: 2%; p53ts 32C tox: 9%; p53ts 39C tox: -5%

How did Cc1cc(C)cc(-n2c(C)nc3cc(C(=O)NCc4ccc(F)cc4)ccc32)c1 do in these assays?
Imprint erasure: 12%[10.9 µM]; p53ts 32C tox: 26%; p53ts 39C tox: 13%

How did COc1ccc(-c2ccc(-c3nnc(-c4cc(OC)ccc4OC)o3)cc2)cc1 do in these assays?
Imprint erasure: -2%; p53ts 32C tox: 21%; p53ts 39C tox: 2%

What do the screens show for `CCOC(=O)c1sc(NC(=O)c2ccc(C)o2)nc1C`?
Imprint erasure: -86%; p53ts 32C tox: 7.9µM*; p53ts 39C tox: 7.9µM*

How did c1ccc(Nc2nc(-c3ccoc3)nc3ccccc23)cc1 do in these assays?
Imprint erasure: 4µM*; p53ts 32C tox: 12%; p53ts 39C tox: 0%

Results for CCCCn1c(/C=N/Nc2nc3ccccc3[nH]2)nc2ccccc21 ?
p53ts 39C tox: -8%

How did CC(C)Oc1ccc(C(=O)Nc2nc3c(s2)CC(C(C)(C)C)CC3)cc1 (configuration not stated) do in these assays?
Imprint erasure: -4%[10.9 µM]; p53ts 32C tox: -3%; p53ts 39C tox: -8%

How did Cc1cc(Nc2cccc(C(F)(F)F)c2)ncn1 do in these assays?
Imprint erasure: -2%[10.9 µM]; p53ts 32C tox: -13%; p53ts 39C tox: -10%

Results for COc1cc(OC)c(NC(=O)c2ccc3c(c2)N(Cc2ccc(C)cc2)CCS3)cc1Cl ?
Imprint erasure: -19%[10.9 µM]; p53ts 32C tox: 1%; p53ts 39C tox: -5%

What do the screens show for `Cc1ccc2nc(-c3cccc(NC(=O)CSc4ccc(Cl)cc4)c3)oc2c1`?
Imprint erasure: -52%[10.9 µM]; p53ts 32C tox: 13µM*; p53ts 39C tox: 14%

How did Cc1ccc(C)c(Cn2c3ccccc3c3cnn(CC(=O)NC(C)CCc4ccccc4)c(=O)c32)c1 (configuration not stated) do in these assays?
Imprint erasure: 11%[10.9 µM]; p53ts 32C tox: -27%; p53ts 39C tox: 5µM*

How did CCN1CCN(CCCNC(=O)c2cc3c(s2)-c2c(C)cccc2OC3)CC1 do in these assays?
Imprint erasure: -9%[10.9 µM]; p53ts 32C tox: inconclusive; p53ts 39C tox: 25µM*

What do the screens show for `O=C(Nc1ccc2c(c1)OCO2)c1noc2c1CCCCC2`?
Imprint erasure: -75%; p53ts 32C tox: 16µM*; p53ts 39C tox: 16µM*

Results for CCOc1ccc(NC(=O)CSc2oc(-c3cccs3)nc2S(=O)(=O)c2ccc(Cl)cc2)cc1 ?
Imprint erasure: -27%[10.9 µM]; p53ts 32C tox: -23%; p53ts 39C tox: 13µM*

Results for COc1ccc2c(c1)CCc1c(C(=O)Nc3cnn(Cc4ccc(Cl)cc4Cl)c3)noc1-2 ?
Imprint erasure: -6%[10.9 µM]; p53ts 32C tox: -11%; p53ts 39C tox: -30%

What do the screens show for `Cc1ccc2[nH]c(-c3ccccc3)cc(=O)c2c1`?
Imprint erasure: -71%; p53ts 32C tox: 6.3µM*; p53ts 39C tox: 5µM*

Results for COc1cccc(CNC(=O)c2cc3c(=O)n(C)c4ccccc4c3n2C)c1 ?
Imprint erasure: -9%[10.9 µM]; p53ts 32C tox: -3%; p53ts 39C tox: 10µM*
